MenB inh: Mtb MenB enzyme inhibition. P9WNP5. MenB enzyme assay, absorbance read-out. inhibition, % (test concentration not listed). 100,000 tested, 0.43% active. AID 540299; in the data active = inhibition above about 21%, passing the limit was not always enough
Target sequence (P9WNP5 whole entry, looked up): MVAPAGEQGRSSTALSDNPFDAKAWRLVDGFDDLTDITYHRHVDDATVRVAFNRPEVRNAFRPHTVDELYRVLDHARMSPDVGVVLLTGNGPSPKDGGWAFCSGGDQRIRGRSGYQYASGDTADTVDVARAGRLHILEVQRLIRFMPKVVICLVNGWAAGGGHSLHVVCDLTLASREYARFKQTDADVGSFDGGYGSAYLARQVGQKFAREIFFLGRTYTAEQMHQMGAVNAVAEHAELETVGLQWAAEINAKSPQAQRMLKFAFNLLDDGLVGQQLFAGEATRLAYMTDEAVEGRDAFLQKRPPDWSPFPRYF
MbtI inh: blocks the Mycobacterium tuberculosis siderophore enzyme MbtI; purified MbtI enzyme, fluorescence intensity read-out; P9WFX0; 100,000 tested, 0.89% active; inhibition, % (test concentration not listed); in the data active = inhibition mostly above about 56%, no sharp cut-off; inactive = mostly below about 77%
Polio RdRp inh: inhibitors of poliovirus RNA polymerase binding and polymerization. % elongation, % (compound at 16.7 µg/mL). 150,000 tested, 0.66% active. AID 588519. P03300. poliovirus polymerase elongation, fluorescence polarization; stronger effect = lower value; in the data active = % elongation below about 90%
AID504770: E. coli YBA685 growth inhibition, screen for V. cholerae RctB inhibitors | E. coli YBA685 rctB-dependent plasmid, OD600 growth, 3 h; stronger effect = lower value | z-score (no concentration beside the values) | 130,000 tested, 0.27% active; in the data active = z-score below about -2, passing the limit was not always enough
An asterisk follows results filed as active; x = no result given; ! = not active in a repeat. Shown are actives, neighbours in structure and some others; about 1.4% of the full set was active somewhere.

SMILES	MenB inh	MbtI inh	Polio RdRp inh	AID504770
COC(C)(C)CCC[C@H](C)C/C=C/C(C)=C/C(=O)OC(C)C	1	-12	99	0
Cc1cc(N(C)C)n2nc(Cc3ccccc3)nc2n1	-5	8	101	-0.8
O=C(/C=C/c1ccccc1)Nc1ccc2c(c1)OCO2	-29	-18	107	-0.65
O=C1c2ccccc2C(=O)N1CCSC1=Nc2ccccc2C2CC=NN12 (centres undefined)	34*	-1	105	0.65
N#Cc1oc2ccccc2c1NC(=O)CSc1nnc(-c2ccccc2)n1Cc1ccco1	39*	84	x	-0.7
CCCNC(=O)CSc1n[nH]c(=S)s1	-23	57*	101	0.95
NC(=O)c1c(NC(=O)c2noc3c2CCCC3)sc2c1CCCC2	x	x	69*	x
NC(=O)C1CCN(CC(O)Cc2ccc3c(c2)OCO3)CC1 (centres undefined)	x	x	x	-0.65
S=c1[nH]nc(Cc2cccc3ccccc23)n1/N=C/c1ccco1	-37	65*	99	0.75
O=C(CC(c1cccs1)N1Cc2ccccc2C1=O)NCCN1CCOCC1 (centres undefined)	2	-9	101	-2.2*
CC(=O)Nc1ccc(NC(=O)c2cccc(N(C)C)c2)cc1	-14	-11	100	0.55
Cc1cc(C)c2c(n1)SCC(=O)N2CC(=O)Nc1c(C)cccc1C	x	x	110	x
COC1CS(=O)(=O)CC1OC (centres undefined)	x	x	x	0.35
CC(C)C/C(O)=C/c1nc2cc(Cl)ccc2oc1=O	85*	22	101	-1.1
O=C(OCc1cc(=O)oc2cc(O)ccc12)c1cc(Br)ccc1O	2	-97	103	-0.55
COc1ccc(S(=O)(=O)C(F)(F)F)cc1NC(C)=O	x	4	103	1.1
Cc1cc(N2CCCC2)ccc1/C=C/C1=CCN(C)CC1	11	89	64*	1.2
CCOC(=O)C1=C(C)OC2(O)c3ccccc3C(=O)C12O (centres undefined)	15	-6	56*	-0.9
CCN1CCc2c(sc3[nH]c(=S)n(Cc4ccccc4)c(=O)c23)C1	-45	51	110	0.05
COc1cccc(NC(=O)Cn2ccc3c(OC)cccc3c2=O)c1	-4	54	102	-0.25
Cc1ccc2nc3sc(C(=O)O)c(N)c3cc2c1	-41	46	103	0.15
COc1ccccc1NC(=O)c1oc2ccccc2c1NC(=O)c1ccccc1C(F)(F)F	x	x	105	x
CCC(=O)Nc1ccc2nc(C3CC3)n(Cc3ccc(Cl)cc3)c(=O)c2c1	31*	12	101	2.5
FC(F)(F)c1cc(-c2cccs2)n[nH]1	1	-8	104	-1.5
CCN(c1ccccc1)S(=O)(=O)c1ccc(C(=O)OCC#N)cc1	12	-1	66*	-0.4
SMILES	MenB inh	MbtI inh	Polio RdRp inh	AID504770
COc1cccc(CNC(=O)CN(C)S(=O)(=O)c2ccc3c(c2)CC(C)N3C(C)=O)c1 (centres undefined)	-32	-7	105	0.85
COC(=O)c1c(-c2cccs2)csc1NC(=O)c1cc(OC)c(OC)c(OC)c1	x	x	73*	x
C=CCN(CC=C)Cn1[nH]c(-c2cccs2)nc1=S	-3	96*	99	-0.1
CCc1c(C)sc(NC(=O)/C=C/c2cccs2)c1C(=O)OC	-42	-18	100	-1
O=C1CSCC(=O)N1c1cccnc1	3	-12	84*	-1
N#CC(C(=O)COc1ccccc1)c1ccccc1 (centres undefined)	-10	54*	102	-1.4
OC(Cc1cccnc1)(c1ccccc1)c1ccccc1	-3	-6	89*	0.05
COc1ccc(C2=C(C)C(=O)N(Cc3ccc(C(=O)Nc4cccc(F)c4)cc3)S2(=O)=O)cc1	x	x	108	x
COc1ccccc1-n1cc(C(=O)c2ccccc2O)cc(C#N)c1=O	-20	96*	113	-0.2
CCN(CC)c1ccc(/C=C(/C#N)C(=O)NC(C)C)o1	-162	4	77	-3.4*
COc1ccc(C2C(C(=O)N3CC(C)CC(C)C3)c3ccccc3C(=O)N2c2ccc(OC)cc2)cc1 (centres undefined)	x	6	x	x
O=C1N=C(N2CCOCC2)SC1=C1CCCCC1	-20	-4	101	-0.85
CC(=O)c1ccc(NS(=O)(=O)c2ccc(Br)s2)cc1	x	x	107	x
O=C(CN1CCCC1)Nc1cc(C(F)(F)F)cc(C(F)(F)F)c1	x	x	x	-0.1
N#C/C(=C\c1ccc[nH]1)C(=O)N1CCc2ccccc2C1	-29	-8	101	-0.45
O=C(Cn1cnc2c(nc3n2CCCCC3)c1=O)NC1CCCCCC1	-18	7	102	-2.1*
Cc1cccc(Nc2cc(C)nc3nc(-c4ccccc4)nn23)c1	x	x	108	x
COc1ccc(C2=NN(CCC(=O)NCCN3CCN(c4cccc(Cl)c4)CC3)C(=O)CC2)cc1	-11	0	98	-0.45
C=CCN(CC=C)Cn1nc(Nc2ccccc2F)sc1=S	3	99*	107	0.35
CCCN=c1ssc(=O)n1CCC	0	67*	91	-1.5
CN(C1CCCCC1)S(=O)(=O)c1csc(C(N)=O)c1	-2	-10	100	-0.45
COc1ccccc1NS(=O)(=O)c1cccc(C(=O)Nn2cnnc2)c1	15	-5	72*	0.45
Cc1cc(C)cc(OC(=O)c2cccnc2)c1	0	7	99	1.2
CCS(=O)(=O)c1nnnn1-c1ccccc1	42*	29	103	-0.2
O=C(O)CCSC1CC(=O)N(c2ccc(F)cc2)C1=O (centres undefined)	4	-3	100	-0.15
SMILES	MenB inh	MbtI inh	Polio RdRp inh	AID504770
COc1ccccc1NS(=O)(=O)c1ccc2oc(=S)n(CN3CCCC3)c2c1	-12	13	103	-0.75
CCOc1ccc(NC(=O)c2c(NC(=O)c3ccncc3)sc3c2CCC(C(C)(C)C)C3)cc1 (centres undefined)	x	x	83*	x
COc1ccc2nc3oc(C(=O)NCCC4=CCCCC4)cc3cc2c1	-3	-82	102	-5.2*
c1ccc(CN2CCN(Cc3ccccc3)CC2)cc1	x	x	x	2.5
C=CCn1c(=O)[nH]c2nc3cc(N=CN(C)C)ccc3nc2c1=O	-49	6	-6.0*	1.5
O=C(NCc1ccco1)C(Sc1ccccc1)c1ccccc1 (centres undefined)	33*	-5	102	0.65
Cc1ccc(O)c(C(=O)c2cnn(C(=O)Cc3csc(C)n3)c2)c1	-27	-13	86*	1.4
COc1ccc(-c2nc(CN3C(=O)CSc4nc(C)cc(C)c43)c(C)o2)cc1OC	5	9	99	-1.2
CCCCS(=O)(=O)Nc1nccs1	-15	-4	99	-0.6
O=C(Nc1ccccc1)c1cccc(N2CCCC2=O)c1	20	-4	101	-0.7
NCC(=O)Nc1ccc(Br)cc1	1	-7	100	-1.1
CCCCN(CC)c1ncnc2c1sc1nc(N3CCOCC3)c3c(c12)CCCC3	x	x	106	x
O=C1CN=C(Nc2ccccc2Cl)N1Cc1ccccc1	-22	-5	103	1.7
COc1ccc(CNCCN2CCOCC2)cc1	28*	4	102	-0.4
COc1ccc(OC)c(CNC(=O)c2cc3c(-c4ccc(OC)c(OC)c4)nn(C)c3s2)c1	x	x	107	x
CN(C)C1(CNCc2cnn(-c3ccccc3)n2)CCCCC1	8	-1	88*	0
CC1CCCC(C)N1Cn1nc2sc3ccccc3n2c1=S (centres undefined)	4	98*	99	-0.45
Cc1nn(C)c2c1S(=O)(=O)N=C(N1CCOCC1)S2	-11	4	81*	-0.05

From PubChem
